# ± gives the uncertainty stated by the source.
# Test system: Candidatus Liberibacter solanacearum in potato hairy roots
# Experiment: relative CLso titer (% of untreated control); higher = less inhibition of bacterial titer
# Details: 10 µM; 72 h
# Protocol: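 Primary screen of ~220 Spectrum collection (MicroSource) compounds at 10 µM (0.1% DMSO) on Candidatus Liberibacter solanacearum-infected potato hairy roots in multi-well plates (Gamborg B-5 medium, vacuum infiltrated, 21 °C, dark, 72 h). CLso titer was measured by qPCR of 16S rDNA normalised to potato RPL2 (2^-ddCq), pairwise-standardised against untreated controls, averaged over two biological replicates and expressed as % of untreated.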
row,SMILES,relative CLso titer [%]
1,CCN(CCCc1ccccc1)CCCc1ccccc1,66.9 ± 21
2,Cn1c([N+](=O)[O-])cnc1COC(N)=O,81.53 ± 0.13
3,CC(=O)O[C@]1(C(C)=O)CC[C@H]2[C@@H]3C=C(Cl)C4=CC(=O)[C@@H]5C[C@@H]5[C@]4(C)[C@H]3CC[C@@]21C,114 ± 4.7
4,C[C@]12CC[C@@H]3c4ccc(OC(=O)c5ccccc5)cc4CC[C@H]3[C@@H]1CC[C@@H]2O,155 ± 66
5,CCCCOc1ccc(OCCCN2CCOCC2)cc1,106 ± 37
6,CCCCCCCCNC(C)C(O)c1ccc(SC(C)C)cc1 (centres undefined),80.3 ± 5.9
7,C[C@@](Cc1ccc(O)c(O)c1)(NN)C(=O)O,138.8 ± 1.3
8,NCCCC[C@H](N[C@@H](CCc1ccccc1)C(=O)O)C(=O)N1CCC[C@H]1C(=O)O,105 ± 33
9,C[C@H]1O[C@@H](O[C@H]2[C@@H](O)C[C@H](O[C@H]3[C@@H](O)C[C@H](O[C@H]4CC[C@@]5(C)[C@H](CC[C@@H]6[C@@H]5CC[C@]5(C)[C@@H](C7=CC(=O)OC7)CC[C@]65O)C4)O[C@@H]3C)O[C@@H]2C)C[C@H](O)[C@@H]1O,231 ± 140
10,CN(C)CCOC(c1ccc(Cl)cc1)c1ccccn1 (centres undefined),35.2 ± 4.8
11,COC1=CC(=O)C[C@@H](C)[C@]12Oc1c(Cl)c(OC)cc(OC)c1C2=O,67.3 ± 13
12,CC1(C)OC(=O)C(OCC2CC2)=C1c1ccc(S(C)(=O)=O)cc1,53.8 ± 6.5
13,CCC(=O)O[C@H]1[C@H](O[C@@H]2[C@@H](C)[C@H](O[C@H]3C[C@@](C)(OC)[C@@H](O)[C@H](C)O3)[C@@H](C)C(=O)O[C@H](CC)[C@@](C)(O)[C@H](O)[C@@H](C)C(=O)[C@H](C)C[C@@]2(C)O)O[C@H](C)C[C@@H]1N(C)C,108 ± 26
14,COc1ccc([C@H]2COc3c(ccc(O)c3OC)C2)c(OC)c1O,35.5 ± 2.5
15,C/C=C(/C(=C/C)c1ccc(O)cc1)c1ccc(O)cc1,108 ± 17
16,OCC(S)CS (centres undefined),67.2 ± 36
17,O=C1NS(=O)(=O)c2ccccc21,73.2 ± 19

row,SMILES,relative CLso titer [%]
1,CC(=O)OCC(=O)[C@@]1(O)[C@H](C)C[C@H]2[C@@H]3CCC4=CC(=O)C=C[C@]4(C)[C@@]3(F)[C@@H](O)C[C@@]21C,101 ± 39
2,COc1ccc2c3c1O[C@H]1C[C@@H](O)C=C[C@@]31CCN(C)C2,104 ± 28
3,CCN1CCCC(OC(=O)C(c2ccccc2)c2ccccc2)C1 (centres undefined),188 ± 36
4,C[C@@H]1C[C@H]2[C@@H]3C[C@H](F)C4=CC(=O)C=C[C@]4(C)[C@@]3(F)[C@@H](O)C[C@]2(C)[C@@]1(OC(=O)c1ccco1)C(=O)SCF,92.9 ± 10
5,CC1(C)S[C@@H]2[C@H](NC(=O)C(C(=O)O)c3ccccc3)C(=O)N2[C@H]1C(=O)O (some centres undefined),43.3 ± 14
6,C#C[C@]1(OC(C)=O)CC[C@H]2[C@@H]3CCC4=CC(=NO)CC[C@@H]4[C@H]3CC[C@@]21CC (mixture of isomers),64.9 ± 10
7,Clc1ccc(COC(Cn2ccnc2)c2ccc(Cl)cc2Cl)cc1 (centres undefined),101 ± 35
8,O=S(=O)(O)CCS,110 ± 3.6
9,CC1=C(/C=C/C(C)=C/C=C/C(C)=C/CO)C(C)(C)CCC1,195 ± 25
10,CCN1CCC[C@H]1CNC(=O)c1cc(S(N)(=O)=O)ccc1OC,118 ± 86
11,C[n+]1cc2c3c(ccc2c2ccc4cc5c(cc4c21)OCO5)OCO3,86.7 ± 34
12,COc1cc(CNC(=O)CCCC/C=C/C(C)C)ccc1O,130 ± 4.3
13,C[C@]12CC[C@@H]3c4ccc(O)cc4CC[C@H]3[C@@H]1CC[C@@H]2O,126 ± 25
14,OC[C@@H](O)[C@@H](O)[C@H](O)[C@H](O)CO,70.5 ± 11
15,CC(NCCc1ccc(O)cc1)C(O)c1ccc(O)cc1 (centres undefined),82.6 ± 20
16,C[C@@H]1O[C@@H]1P(=O)(O)O,155 ± 15
17,CN(C)[C@@H]1C(O)=C(C(N)=O)C(=O)[C@@]2(O)C(O)=C3C(=O)c4c(O)ccc(Cl)c4[C@@](C)(O)[C@H]3C[C@@H]12,35.8 ± 4.5

# — the supplement of paper PMC7669877
